PubChem BioAssay (EPA / NIEHS)
Inconclusive results are not listed. The source made the active and inactive calls. Rule for the calls: active = hit-call score of the fitted dose curve at least 0.9, where 1 is the maximum; inconclusive = response in the unintended direction; inactive = score below 0.9.

These compounds were tested against Androgen Receptor/SRC-1 Co-activator, AR (gene 367) (UniProt P10275) (assay: OT_AR_ARSRC1_0480: Odyssey Thera (OT) 8-hour HEK293T Protein-Complementation Assay for Androgen Receptor/SRC-1 Co-activator (AID 2283354);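 note: hits raise the complementation signal above DMSO so AC50 marks enhancers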).
Sequence of Androgen Receptor/SRC-1 Co-activator, AR (gene 367) (P10275 whole entry, looked up, the tested form may be a part): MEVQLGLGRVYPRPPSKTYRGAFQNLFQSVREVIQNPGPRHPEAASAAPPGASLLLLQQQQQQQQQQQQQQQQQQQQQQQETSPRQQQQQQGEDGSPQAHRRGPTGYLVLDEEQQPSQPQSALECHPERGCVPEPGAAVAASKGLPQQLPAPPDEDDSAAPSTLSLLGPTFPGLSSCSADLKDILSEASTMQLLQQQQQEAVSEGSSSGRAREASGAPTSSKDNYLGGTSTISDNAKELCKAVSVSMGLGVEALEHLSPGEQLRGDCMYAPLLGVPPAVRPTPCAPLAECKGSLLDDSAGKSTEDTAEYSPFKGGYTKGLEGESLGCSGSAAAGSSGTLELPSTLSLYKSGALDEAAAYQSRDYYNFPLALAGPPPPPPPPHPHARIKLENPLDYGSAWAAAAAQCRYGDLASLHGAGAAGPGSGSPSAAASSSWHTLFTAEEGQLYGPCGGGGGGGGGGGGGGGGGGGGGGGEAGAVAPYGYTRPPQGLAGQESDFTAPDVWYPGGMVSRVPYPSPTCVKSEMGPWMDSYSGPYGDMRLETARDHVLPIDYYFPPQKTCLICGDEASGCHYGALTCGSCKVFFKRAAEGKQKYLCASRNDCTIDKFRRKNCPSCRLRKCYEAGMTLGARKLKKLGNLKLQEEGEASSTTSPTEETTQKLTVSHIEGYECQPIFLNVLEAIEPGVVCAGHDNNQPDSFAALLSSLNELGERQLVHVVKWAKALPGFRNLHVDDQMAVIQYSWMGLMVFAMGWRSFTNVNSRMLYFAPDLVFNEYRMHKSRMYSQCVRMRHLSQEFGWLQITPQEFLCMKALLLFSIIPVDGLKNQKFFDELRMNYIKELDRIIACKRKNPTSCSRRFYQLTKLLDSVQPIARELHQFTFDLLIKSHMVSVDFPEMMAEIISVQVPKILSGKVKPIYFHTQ
Experimental: OT_AR_ARSRC1_0480 is a cell-based, single-readout assay that uses HEK293T, a human kidney cell line, with measurements taken at 8 hours after chemical dosing in a 384-well plate.OT_AR_ARSRC1_0480 is one of one assay component(s) measured or calculated from the OT_AR_ARSRC1_0480 assay. It is designed to make measurements of protein fragment complementation, a form of binding reporter, as detected with fluorescence intensity signals by Protein-fragment Complementation technology.Data from the assay component OT_AR_ARSRC1_0480 was analyzed into 1 assay endpoint. This assay endpoint, OT_AR_ARSRC1_0480, was analyzed in the positive analysis fitting direction relative to DMSO as the negative control and baseline of activity. Using a type of binding reporter, measures of receptor for gain-of-signal activity can be used to understand the binding at the pathway-level as they relate to the gene AR. Furthermore, this assay endpoint can be referred to as a primary readout, because the performed assay has only produced 1 assay endpoint. To generalize the intended target to other relatable targets, this assay endpoint is annotated to the nuclear receptor intended target family, where the subfamily is steroidal.
Protein-fragment complementation assay, or PCA, is a method for the identification and quantification of protein-protein interactions. In the PCA, the proteins of interest ("bait" and "prey") are each covalently linked to fragments of a third protein (e.g. DHFR, which acts as a "reporter"). Interaction between the bait and the prey proteins brings the fragments of the reporter protein in close proximity to allow them to form a functional reporter protein whose activity can be measured. The OT AR / SRC-1 assay assessed androgen receptor chemical interactions using a rapidly maturing, intensely fluorescent mutant of YFP known as Venus, rationally dissected into two separate fragments. […] Fusion constructs were transfected into HEK293T cells with a (Gly4Ser)2 linker between the AR/SRC-1 and YFP fragment genes to facilitate complementation when interacting proteins bring fragments into close proximity. The construct is stably expressed in HEK293T cells. […] Images were acquired on an Evotec Opera at 2 wavelengths (488 and 635nm), and the ratio of fluorescence in the nucleus relative to fluorescence in the cytoplasm (N/C Ratio) in the 488nm channel was calculated for a minimum of 400 cells per image. Both agonists and antagonists of the AR receptor induce nuclear translocation to varying degrees. […] The OT AR/SRC-1 assay was also run for 16 hours (see description for OT_AR_ARSRC1_0960).
Cc1ccc(N(C)C)cc1 was tested, and the outcome was “inactive”.
Cc1ccc(C)c(C)c1 was tested, and the outcome was “inactive”.
With Cc1cc(NC(=O)C(=O)O)cc(C)c1Oc1ccc(O)c2c1CCC2 the outcome was “inactive”.
In the case of Cc1cccc(C)c1O, the outcome is reported as “inactive”.
For CN[C@H]1CC[C@@H](c2ccc(Cl)c(Cl)c2)c2ccc(S(N)(=O)=O)cc21, the AC50 was 19.9 µM (active).
In the case of Cc1ccc(C)c(O)c1C, the outcome is reported as “inactive”.
For Cc1nc(-c2ccc3c(c2)CCN(CCC2CCC(NC(=O)/C=C/c4ccc(F)cc4)CC2)CC3)no1 (stereo not given), the outcome was “inactive”.
COCCOC[C@H](CC1(C(=O)NC2CCC(C(=O)O)CC2)CCCC1)C(=O)Oc1ccc2c(c1)CCC2 (stereo not given in full) was tested, and the outcome was “inactive”.
With CCOc1ccc2c(c1)C(C)=CC(C)(C)N2 the outcome was “inactive”.
With Cc1ccccc1Cl the outcome was “inactive”.
For COc1ccc(C)cc1N, the outcome was “inactive”.
For COc1cc(-c2nc(NC(=O)c3cc4cc(C)cc(C)c4n3CC(=O)O)sc2CCC2CCCCC2)c(OC)cc1Cl, the AC50 was 49.1 µM (active).
CC(C)(C)c1cc(O)c(C(C)(C)C)cc1O was tested, and the outcome was “inactive”.
For CNC(=O)[C@H]1O[C@@H](n2cnc3c(NCc4cc(Cl)ccc4OCc4cc(C)no4)ncnc32)[C@H](O)[C@@H]1N, the outcome was “inactive”.
In the case of O=C(O)Cc1ccccc1Nc1c(Cl)cccc1Cl, the outcome is reported as “inactive”.
For CC(=O)Oc1ccccc1C(=O)O, the outcome was “inactive”.
For COc1cc(C=O)ccc1O, the outcome was “inactive”.
For Cc1cccc(Nc2cc(Cl)nc(SCC(=O)O)n2)c1C, the outcome was “inactive”.
COc1ccc(S(=O)(=O)N2C(=O)[C@@](c3ccccc3OC)(N3C[C@H](O)C[C@H]3C(=O)N(C)C)c3cc(Cl)ccc32)c(OC)c1 was tested, and the AC50 was 27.2 µM (active).
COc1ccc2c(c1)c(CC(=O)O)c(C)n2C(=O)c1ccc(Cl)cc1 was tested, and the outcome was “inactive”.
